# Assay results reported in PubChem BioAssay (EPA / NIEHS).
# Inconclusive results are not listed. The source made the active and inactive calls. How the source made its calls, unless noted: active means hit-call score of the fitted dose curve at least 0.9, where 1 is the maximum; inactive means score below 0.9.
# Assays:
# [1] = CCTE_Shafer_MEA_acute_burst_percentage_mean: CCTE's Neural Acute Assay for Percentage of Spikes in a Burst, Shafer Lab (AID 2284017);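 on AC50: curve fitted for loss of signal so potency reflects decreased burst percentage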
# Summary of the method: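 Well-level mean burst percentage from a 40-min recording after compound (0.03-40 uM) expressed as percent change from a 40-min baseline at 37C. Cultures: primary rat cortical neurons on MEA, dosed on DIV 13 or 15; fitted downward relative to DMSO.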
# [2] = CCTE_Shafer_MEA_acute_per_network_burst_spike_number_mean: CCTE's Neural Acute Assay for Average Number of Spikes in a Network Burst, Shafer Lab (AID 2284019);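 on AC50: curve fitted for loss of signal so actives reduce spikes per network burst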
# Summary of the method: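 Primary rat cortical neurons on 16-electrode MEA wells, DIV 13 or 15, 37 C; 40-min baseline then 40-min recording with compound (0.03-40 uM). Spikes per network burst (total spikes/number of bursts) expressed as percent change from baseline, DMSO reference.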
# [3] = CCTE_Shafer_MEA_acute_per_network_burst_spike_number_std: CCTE's Neural Acute Assay for Standard Deviation of Number of Spikes in a Network Burst, Shafer Lab (AID 2284020);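 further: fitted for decrease in spike-number SD versus DMSO so actives lower it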
# Summary of the method: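 Primary rat cortical neurons on 48-well MEAs (16 electrodes/well) recorded at DIV 13 or 15: 40-min baseline, then 40 min with compound (0.03-40 uM), 37 C. Value is percent change in SD of spikes per network burst, relative to DMSO.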
# [4] = CCTE_Shafer_MEA_acute_per_network_burst_electrodes_number_mean: CCTE's Neural Acute Assay for Mean Number of Electrodes in a Network Burst, Shafer Lab (AID 2284021);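 further: curves fitted for decreases only so hits reduce electrodes per burst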
# Summary of the method: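 Rat primary cortical neurons on 16-electrode MEA wells were recorded 40 min at baseline on DIV 13 or 15, then 40 min after compound (0.03-40 uM), at 37 C. Value is percent change per well, fitted in loss direction versus DMSO.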
# [5] = CCTE_Shafer_MEA_acute_cross_correlation_area: CCTE's Neural Acute Assay for Area of Cross Correlation, Shafer Lab (AID 2284024);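 further: area under pooled inter-electrode spike cross-correlation near zero lag as percent change from own baseline; curves fitted for loss of cross-correlation area so actives lower synchrony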
# Summary of the method: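 Primary rat cortical neurons on 48-well MEA plates (16 electrodes/well) were recorded 40 min at baseline on DIV 13 or 15, then 40 min with compound (0.03-40 uM) at 37 C; cross-correlation area expressed as percent change from baseline.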
# [6] = CCTE_Shafer_MEA_acute_cross_correlation_HWHM: CCTE's Neural Acute Assay for Cross Correlation at Half Width at Half Maximum, Shafer Lab (AID 2284026);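 further: percent change per well from pre-dose baseline in spike cross-correlogram half width; hits are a decrease in cross-correlogram half width relative to DMSO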;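 on outcome: spontaneous network firing of rat primary cortical neurons on multiwell microelectrode arrays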
# Summary of the method: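 Primary rat cortical neurons on 16-electrode MEA wells; 40-min baseline on DIV 13 or 15, then 40-min recording with compound (0.03-40 uM) at 37 C. HWHM of spike cross-correlogram expressed as percent change from baseline per well, DMSO reference.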
# [7] = CCTE_Shafer_MEA_acute_synchrony_index: CCTE's Neural Acute Assay for Synchrony, Shafer Lab (AID 2284027);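 further: fitted for loss of signal so actives lower synchrony relative to DMSO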
# Summary of the method: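 Readout is percent change in the unitless network synchrony index (0 low, 1 high) between a 40-min baseline and a 40-min recording in compound. Cultures were primary rat cortical neurons on MEAs, treated at 0.03-40 uM on DIV 13 or 15.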
# [8] = biological target: Estrogen receptor (Homo sapiens) (UniProt P03372); experiment: CCTE_Deisenroth_AIME_384WELL_LUC_Active: CCTE's 384-well Estrogen Receptor Transactivation Assay with AIME metabolic competence (ERTA luciferase; metabolism positive), Deisenroth Lab (AID 2284030; active means hit-call score of the fitted dose curve at least 0.9, where 1 is the maximum)
# Summary of the method: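 Test chemicals (10-point series, 0.002 - 200 uM) were preincubated 2 hours with alginate-immobilized phenobarbital/beta-naphthoflavone-induced male Sprague Dawley rat liver S9; conditioned medium then went onto VM7Luc4E2 breast cells for 24 hour. Luciferase gain-of-signal fitted relative to 17beta-estradiol.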
# [9] = CCTE_Deisenroth_AIME_384WELL_CTox_Active: Cytotoxicity Assessment (CTOX) in CCTE's 384-well Estrogen Receptor Transactivation Assay with AIME metabolic competence (metabolism positive), Deisenroth Lab (AID 2284037; active means hit-call score of the fitted dose curve at least 0.9, where 1 is the maximum;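 further: chemicals first conditioned 2 h by alginate-bound induced rat liver S9 before cells; activity means signal loss indicating cell death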)
# Summary of the method: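 VM7Luc4E2 breast cells received medium pre-incubated 2 h with chemical over alginate microspheres holding induced male Sprague Dawley rat liver S9; viability read 24 h later by protease-substrate fluorescence. Loss of signal, bidirectional fit, 0.002–200 uM.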
# [10] = biological target: Estrogen receptor (Homo sapiens) (UniProt P03372); experiment: CCTE_Deisenroth_AIME_384WELL_LUC_Inactive: CCTE's 384-well Estrogen Receptor Transactivation Assay without AIME metabolic competence (ERTA luciferase; metabolism negative), Deisenroth Lab (AID 2284038; active means hit-call score of the fitted dose curve at least 0.9, where 1 is the maximum;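 further: hits raise estrogen receptor luciferase signal so potencies reflect agonists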)
# Summary of the method: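 Metabolism-negative mode: chemicals (10-point, 0.002–200 uM) held 2 h with alginate-water microspheres, then conditioned medium applied to VM7Luc4E2 cells for 24 h. Luciferase induction referenced to 17beta-estradiol.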
# [11] = CCTE_Deisenroth_AIME_384WELL_CTox_Inactive: Cytotoxicity Assessment (CTOX) in CCTE's 384-well Estrogen Receptor Transactivation Assay without AIME metabolic competence (metabolism negative), Deisenroth Lab (AID 2284039; active means hit-call score of the fitted dose curve at least 0.9, where 1 is the maximum;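 further: cell viability via live-cell protease substrate cleaved to fluorescent probe; cells exposed 24 h to medium preincubated 2 h with alginate-water beads without S9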)
# Summary of the method: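 Fluorescent protease-substrate viability readout after 24 h exposure of VM7Luc4E2 cells to conditioned medium. Chemicals (0.002–200 uM) first sat 2 h over alginate-water beads, no S9. Data fitted bidirectionally, loss of signal meaning viability loss.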
# Chain of Estrogen receptor (Homo sapiens) (P03372 whole entry, looked up): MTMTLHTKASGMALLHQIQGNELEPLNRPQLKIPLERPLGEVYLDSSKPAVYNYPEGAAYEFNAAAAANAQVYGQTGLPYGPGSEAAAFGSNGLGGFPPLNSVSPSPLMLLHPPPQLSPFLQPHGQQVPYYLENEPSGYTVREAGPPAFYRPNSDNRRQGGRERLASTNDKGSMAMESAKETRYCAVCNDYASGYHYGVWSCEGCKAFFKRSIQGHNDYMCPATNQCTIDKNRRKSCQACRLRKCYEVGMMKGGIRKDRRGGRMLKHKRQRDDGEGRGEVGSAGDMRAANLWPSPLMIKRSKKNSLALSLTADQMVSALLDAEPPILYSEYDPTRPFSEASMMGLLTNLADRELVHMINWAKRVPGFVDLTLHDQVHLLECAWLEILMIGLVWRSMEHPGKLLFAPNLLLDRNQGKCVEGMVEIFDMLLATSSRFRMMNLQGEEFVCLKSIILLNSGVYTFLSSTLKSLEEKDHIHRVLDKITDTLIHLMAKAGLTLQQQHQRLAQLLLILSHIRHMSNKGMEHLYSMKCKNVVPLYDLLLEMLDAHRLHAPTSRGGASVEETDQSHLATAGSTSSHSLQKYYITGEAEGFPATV
SMILES,AC50 [1],outcome [2],AC50 [3],outcome [4],outcome [5],outcome [6],AC50 [7],outcome [1],outcome [3],outcome [7],outcome [8],outcome [9],outcome [10],outcome [11],AC50 [5],AC50 [2],AC50 [6]
O=C1OC(c2ccc(O)cc2)(c2ccc(O)cc2)c2ccccc21,24.6 µM (active),inactive,20 µM (active),inactive,inactive,inactive,28.5 µM (active),–,–,–,–,–,–,–,–,–,–
c1ccc2occc2c1,–,inactive,–,inactive,inactive,inactive,–,inactive,inactive,inactive,inactive,inactive,inactive,inactive,–,–,–
OCC(CO)n1cnc(-c2ccc(F)cc2)c1-c1ccnc(Oc2ccccc2)n1,–,inactive,–,inactive,–,inactive,–,inactive,inactive,inactive,–,–,–,–,3.9 µM (active),–,–
Nc1nc(=S)c2[nH]cnc2[nH]1,5.71 µM (active),–,–,inactive,inactive,–,3.98 µM (active),–,inactive,–,–,inactive,–,inactive,–,17.1 µM (active),32.2 µM (active)
